In PubChem BioAssay AID720504 (National Center for Advancing Translational Sciences (NCATS), 2013) one finds max response, negative = inhibition and Potency data, which are given here for 53 compounds.

About 10,000 (2.8%) of roughly 360,000 compounds were called active. Not shown: some 4% with an inconclusive outcome. What follows is part of a selection rich in actives, with near analogues and random picks from the rest. Values without a mark were called inactive. Calls follow the shape of the dose curve; as a rule, active = well fitted inhibition curve with a large enough effect; inconclusive = small, poorly fitted or top-dose-only effect; inactive = flat fitted curve, though single readings scatter.
% is scaled to controls: 0 for no effect and ±100 for the full control effect; potency is read from the fitted curve at half-maximal effect.

Chain of Serine/threonine-protein kinase PLK1 (Homo sapiens) (P53350 whole entry, looked up, the tested form may be a part): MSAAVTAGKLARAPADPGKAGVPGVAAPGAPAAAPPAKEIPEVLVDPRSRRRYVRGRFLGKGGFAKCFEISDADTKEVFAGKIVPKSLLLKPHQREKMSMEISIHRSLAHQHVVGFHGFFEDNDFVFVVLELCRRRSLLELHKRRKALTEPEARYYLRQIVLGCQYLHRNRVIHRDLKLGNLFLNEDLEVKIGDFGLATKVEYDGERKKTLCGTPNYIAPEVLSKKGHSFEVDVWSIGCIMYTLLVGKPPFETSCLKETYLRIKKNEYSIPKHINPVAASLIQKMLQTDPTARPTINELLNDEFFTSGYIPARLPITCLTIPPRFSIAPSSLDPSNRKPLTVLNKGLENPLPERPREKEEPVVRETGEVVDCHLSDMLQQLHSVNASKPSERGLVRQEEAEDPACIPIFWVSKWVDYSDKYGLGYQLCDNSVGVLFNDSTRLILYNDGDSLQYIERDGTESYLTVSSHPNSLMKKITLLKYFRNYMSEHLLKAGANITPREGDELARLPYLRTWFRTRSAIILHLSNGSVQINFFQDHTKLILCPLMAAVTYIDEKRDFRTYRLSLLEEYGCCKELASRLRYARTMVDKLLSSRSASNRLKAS

The assay has as its target Serine/threonine-protein kinase PLK1 (Homo sapiens) (UniProt P53350). Description: qHTS for Inhibitors of PLK1-PDB (polo-like kinase 1 - polo-box domain): Primary Screen. Also: nearly all actives have a fitted effect of over 65% in size. As to max response, negative = inhibition: series mostly up to about 57 µM. Particulars: Plk1 PBD binding of FITC phosphopeptide, fluorescence polarization. (Quantitative high-throughput screening tests each substance at several concentrations.)
Take `CN(CCO)C(=O)c1nc[nH]c1C(=O)N(C)Cc1ccccc1`: the max response, negative = inhibition was -6.79%.
On to `COc1ccc(Br)c(Cn2c(C)c(C(=O)NCc3cccs3)sc2=O)c1`, for which the max response, negative = inhibition is 8.23%.
For `Cc1nn(-c2ccccc2)c(C)c1C(=O)OCC(=O)NC(=O)NC1CCCCC1`, the Potency is 21.2 µM (active).
Regarding `COc1ccc(C(=O)NCc2nnc(SCCOc3ccccc3)n2C)cc1`, the Potency is 16.8 µM (active).
Turning to `COc1cccc(C(O)c2nc(-c3ccc(C)c(C)c3)cs2)c1` (stereo not drawn), the max response, negative = inhibition is -8.07%.
As for `CCCCNC(=O)C1CCC(=O)N1CCc1ccccc1` (stereo not drawn), the max response, negative = inhibition is -10.6%.
Same read-out and setting: the same measure for `CCN(CC)C(=O)C1=C(C)N(Cc2ccc(F)cc2)C(=O)C(CC(=O)NC2CCCC2)C1` (stereo not drawn): 3.61%; for `Cc1ccc(SCc2cc(=O)[nH]c(N3CCCCC3)n2)cc1`: -8.91%.
Still for that read-out and setting: the same measure for `COc1ccc(CN(C)C(=O)Cc2ccsc2)c(OC)c1OC`: -14.4%.
Regarding `Cc1ccc(NC(=O)Cn2c(C)csc2=O)cc1`, the max response, negative = inhibition is -1.66%.
Still for that read-out and setting: the same measure for `O=C(C1CC(=O)N(C2CCCCC2)C1)N1CCN(c2ccccc2)CC1` (stereo not drawn): -15.5%; for `Cc1cc(C)cc(NC(=O)CN2C(=O)c3ccccc3C2=O)c1`: -3.07%.
For `Nc1ccc2nc3c(=O)[nH]c(=S)[nH]c3nc2c1`, the Potency was 2.67 µM (active).
For `COc1ccc(C(=O)Nc2ccc(F)cc2F)cc1`, the max response, negative = inhibition was -1.72%.
Same read-out and setting: the value for `CC(=O)Nc1cc(-c2cccc(CO)c2)cn2c(-c3cccc(C(F)(F)F)c3)cnc12` was -14.2%; that for `N#Cc1c(C(F)(F)F)cc(-c2ccc(Cl)cc2)nc1SCC(=O)O` was -8.73%.
Take `O=C(CSc1ccccc1)Nc1cccc(S(=O)(=O)N2CCOCC2)c1`: the Potency is 23.8 µM (active).
With `O=C(Nc1ccc(F)cc1)C(CCc1ccccc1)N1CCN(CC(=O)N2CCCC2)CC1` (stereo not drawn), the max response, negative = inhibition is -3.84%.
Still for that read-out and setting: the same measure for `COc1cc(/C=C2\SC(=O)NC2=O)ccc1OCc1ccc(Cl)nc1`: -13.4%.
The same measure, in the same setting: the value for `COC(=O)[C@]12CCCCC=C1N(Cc1ccco1)C(=O)[C@H](CC(=O)NCCCCc1ccccc1)C2` was -4.79%.
On the same count and under the same terms, the same measure for `O=S(=O)(c1ccc(-c2ccccc2)cc1)N1CCCC1`: -5.48%.
As for `CCCC(=O)N1CCC1(C)C(=O)NCc1ccc(C(C)C)cc1` (stereo not drawn), the max response, negative = inhibition was -11.6%.
The same measure, in the same setting: the value for `Cc1c(C)c2ccc(OCC(=O)N3CCN(c4cccc(Cl)c4)CC3)cc2oc1=O` was -4.22%.
As for `CCn1cc(S(=O)(=O)c2cccc(C)c2)c(=O)c2cc(F)c(N3CCN(C)CC3)cc21`, the max response, negative = inhibition was -10.2%.
Still for that read-out and setting: the value for `CO[C@@H]1CN(C)C(=O)c2cc(NC(=O)C3CC3)ccc2OC[C@H](C)N(C(=O)CN2CCOCC2)C[C@@H]1C` was -4.89%; that for `Cc1ccc(C(=O)NCC(=O)NC2CC2)cc1` was -13.7%.
With `O=C(CC(Cc1ccccc1)C(=O)O)NCCc1ccc2c(c1)OCO2` (stereo not drawn), the max response, negative = inhibition was -0.693%.
The same measure, in the same setting: the value for `CCc1c(C)sc(NC(=O)c2ccc(Br)o2)c1C(=O)OC` was -7.98%; that for `O=C(NC1Cc2ccccc2C1)c1cc(COc2cccc(C(F)(F)F)c2)on1` was -5.34%.
The same measure, in the same setting: the same measure for `C[C@@H]1CN([C@H](C)CO)C(=O)c2cc(Br)cnc2O[C@@H]1CN(C)Cc1cncnc1`: -13.8%; for `COCCCNC(=O)c1ccc(-c2c(C)noc2C)c2ccoc12`: -2.73%.
Regarding `O=C(c1ccco1)N1CCN(C(=O)C2CC(c3ccc(F)cc3)=NO2)CC1` (stereo not drawn), the Potency was 26.7 µM (active).
Regarding `Cn1nnnc1-c1cc(Cl)cc(Cl)c1`, the Potency is 26.7 µM (active).
On to `Cc1nc2c(OCc3ccc(Cl)cc3Cl)cccn2c1N(C)CC1CC1`, for which the max response, negative = inhibition was -13%.
The same measure, in the same setting: the same measure for `CCCCn1nnnc1C1(C)CCC(=O)N1Cc1ccc(OC)c(OC)c1` (stereo not drawn): -1.18%; for `Cn1cnc(S(=O)(=O)N2C[C@@H](O)COC[C@@H]3O[C@H](CC(=O)NC4CCC4)CC[C@H]32)c1`: -0.717%; for `CCc1c(N=O)c(-c2ccccc2)n(O)[n+]1[O-]`: -2.08%.
As to `C=CCc1ccccc1OCC(O)CN1CCN(CCO)CC1` (stereo not drawn), the max response, negative = inhibition was 1.6%.
On the same count and under the same terms, the value for `CC1CCN(C(=O)CSc2nnc(-c3ccco3)n2N)CC1` was -0.744%; that for `CCN(CC)CCN(C)C(c1ccnc2ccccc12)c1nnnn1-c1ccc2c(c1)OCCO2` (stereo not drawn) was -13.1%.
`CCCCCn1c(SCCC(C)C)nc2c1c(=O)[nH]c(=O)n2C`: the Potency is 23.8 µM (active).
`CCc1nc2c(OCC(N)=O)cccn2c1N(C)C(=O)c1ccc(OC)cc1`: the max response, negative = inhibition is -13.5%.
On the same count and under the same terms, the value for `O=C(COC(=O)/C=C/c1cn(-c2ccccc2)nc1-c1cccnc1)Nc1ccc(Cl)cc1Cl` was 13.1%.
As to `CN(C)C(=O)c1cccc(-c2cnc3c(NC=O)cc(-c4ccc(F)cc4)cn23)c1`, the max response, negative = inhibition is -19.5%.
Same read-out and setting: the same measure for `COc1cccc(-c2cc3nc(NCc4ccccc4OC)n(C)c(=O)c3s2)c1`: 3.07%; for `Nn1c(SCC(=O)Nc2nccs2)nnc1-c1ccco1`: -17.8%; for `CCCNC(=O)C1(C)CCCN(C(=O)c2cccc(OC(C)=O)c2C)C1` (stereo not drawn): 2.94%.
For the compound `COc1cc(OC)cc(C2=Cc3ccccc3C(CC(=O)c3ccco3)N2c2ccc(-c3cnc(OC)nc3)cc2)c1` (stereo not drawn), the max response, negative = inhibition was -0.0299%.
As to `O=C(NC(=S)Nc1ccccc1C(=O)O)c1ccc(-c2ccc(Br)cc2)o1`, the Potency was 13.4 µM (active).
Consider `Cc1cccc(CN2CCN(C3CN(Cc4cn(Cc5ccccc5F)nn4)S(=O)(=O)C3)CC2)c1` (stereo not drawn), for which the max response, negative = inhibition was 3.36%.
Still for that read-out and setting: the same measure for `CCC(c1nnnn1-c1ccc2c(c1)OCCO2)N1CCN(c2ccc(C(F)(F)F)cn2)CC1` (stereo not drawn): 3.69%.
For `C=Cc1ccc(C(=O)N2CCCC(CCC(=O)N3CCN(c4ccccn4)CC3)C2)cc1` (stereo not drawn), the Potency is 21.2 µM (active).
Regarding `c1nc(COc2nsnc2N2CCOCC2)cs1`, the max response, negative = inhibition is -14.8%.
